PubChem BioAssay
Calls of active or inactive are those of the source.

How the values were obtained:
Albumin (Bos taurus) = Albumin (Bos taurus) (UniProt P02769); test: compounds binding labelled BSA control protein – biochemical, small-molecule microarray, Alexa647 label, 635/667 nm fluorescence, artefact control for SMM control protein annotation, profiling panel (AID 1118); conditions: BSA-A647 binding, fluorescence 635 nm, higher = more signal;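 also: score merges 667 nm emission intensity and signal-to-noise per printed compound spot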
[1] = probe aXIP binding to arrayed compounds – biochemical, NeuroSMM set, 635/667 nm fluorescence, primary screen (AID 1119); conditions: small-molecule microarray, higher = more signal, called active from +8 up or from −8 down;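 also: probe is the protein aXip251-270 applied at 1 µg/mL to compound-printed slides; binding of probe to printed compounds measured as 667 nm fluorescence plus signal to noise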
[2] = probe aNOTCH3 binding on compound microarray – biochemical, small-molecule microarray, 635/667 nm fluorescence, primary screen (AID 1120); conditions: higher = more signal;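 also: probe is a biotin-tagged antibody raised against NOTCH3 rather than NOTCH3 protein; score merges spot fluorescence near 667 nm with spot signal to noise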
[3] = probe aNOTCH2 binding on compound microarray – biochemical, small-molecule microarray, 635/667 nm fluorescence, primary screen (AID 1121); conditions: higher = more signal;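 also: score merges feature fluorescence read at 667 nm with its signal to noise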
[4] = biological target: Carbonic anhydrase 2 (Homo sapiens) (UniProt P00918); test: compounds binding carbonic anhydrase 2 – biochemical, small-molecule microarray, Alexa647-labelled CAII, profiling panel (AID 1122); conditions: CAII-A647 binding fluorescence, higher = more signal
[5] = COS7 lysate on small-molecule microarray, probe aHis, 635 nm (AID 1123); conditions: COS7 cell lysate, fluorescence, higher = more signal;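 also: z-score combines 667nm fluorescence intensity with signal-to-noise per printed compound spot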
[6] = probe aLAP1 signal on lysate-treated microarray – cell lysate, small-molecule microarray, COS7 lysate, primary screen (AID 1124); conditions: probe aLAP1, fluorescence, higher = more signal;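 also: lysate comes from COS7 cells expressing LAP1 and is applied at 0.3 µg/mL; score merges spot fluorescence near 667 nm with signal-to-noise over triplicate slides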
Sam68 (KHDRBS1) = test: compounds binding KHDRBS1 protein – biochemical, small-molecule microarray, 635 nm fluorescence, primary screen (AID 1125); conditions: higher = more signal;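 also: score merges 667 nm channel intensity with signal to noise over triplicate slides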
[7] = system: Chordin-like protein 2 (CHRDL2); test: compounds binding chordin-like 2 – biochemical, small-molecule microarray, 635 nm fluorescence, primary screen (AID 1126); conditions: fluorescence 635 nm, higher = more signal;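 also: printed compound slides probed with Chrdl2 protein at 4 µg/mL for 1 h at 4 C; score merges 667 nm emission intensity with signal to noise over three replicate slides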
[8] = biological target: Concanavalin-A (Canavalia ensiformis) (UniProt P02866); test: compounds binding concanavalin A lectin – biochemical, small-molecule microarray, Alexa647 label, 635 nm, artefact control for SMM control protein annotation, primary screen (AID 1127); conditions: ConA-A647 binding fluorescence, higher = more signal;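 also: z combines 667 nm emission intensity with signal-to-noise across three replicate slides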
[9] = compounds binding Alexa647 anti-His antibody – biochemical, small-molecule microarray, 635 nm fluorescence, artefact control for SMM control protein annotation, primary screen (AID 1128); conditions: higher = more signal;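 also: score merges feature fluorescence with signal-to-noise for each printed compound spot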
[10] = system: Human papillomavirus type 1a E7 protein (residues 1-88); test: HPV1a E7 small-molecule binders, primary screen, biochemical, small-molecule microarray, residues 1-88, 635 nm (AID 1129); conditions: small-molecule microarray binding, fluorescence 635 nm; higher = more signal
[11] = biological target: Focal adhesion kinase 1 (Homo sapiens) (UniProt Q05397); test: PTK2 protein binding on printed compound slides – biochemical, small-molecule microarray, 635/667 nm fluorescence, BSA, DTT, primary screen (AID 1130); conditions: 635 nm fluorescence, higher = more signal;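 also: composite of spot emission at 667 nm and signal to noise over triplicate slides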
[12] = system: Fibrinogen (Alexa647-labelled); test: Alexa647-fibrinogen binding to printed small molecules – biochemical, small-molecule microarray, 635/667 nm fluorescence, artefact control for SMM control-protein annotation, profiling panel (AID 1131); conditions: fibrinogen-A647 binding fluorescence, higher = more signal;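 also: z-score merges 667 nm fluorescence with per-spot signal-to-noise over triplicate slides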
[13] = biological target: Follistatin (Homo sapiens) (UniProt P19883); test: FST protein binding to printed compounds – biochemical, small-molecule microarray, 635/667 nm fluorescence, primary screen (AID 1132); conditions: 635 nm fluorescence, higher = more signal
[14] = biological target: Fibroblast growth factor 2 (Homo sapiens) (UniProt P09038); test: basic fibroblast growth factor binding to printed compounds – biochemical, small-molecule microarray, 635/667 nm fluorescence, primary screen (AID 1133); conditions: FGF2, fluorescence 635/667, higher = more signal
[15] = JC-1 mitochondrial potential readout, lung cancer cells – cell-based, A549, JC-1 fluorescence, basal, 24 h, 100 nL, profiling panel (AID 1138); conditions: higher = more signal;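 also: A549 lung adenocarcinoma cells under basal conditions with no added stimulus; test concentration not given here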
Lefty1 = Lefty1 protein binding to printed compounds – biochemical, small-molecule microarray, 635/667 nm fluorescence, primary screen (AID 1139); conditions: fluorescence 635/667, higher = more signal
[16] = system: wheat germ agglutinin (Triticum aestivum), Alexa647-labelled; test: Alexa647-WGA lectin binding to printed small molecules – biochemical, small-molecule microarray, 635/667 nm fluorescence, artefact control for SMM control-protein annotation, profiling panel (AID 1140); conditions: WGA-A647 binding, 635 nm fluorescence, higher = more signal;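 also: score merges 667 nm feature emission with signal to noise over triplicate slides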
[17] = biological target: Luciferin 4-monooxygenase (Photinus pyralis) (UniProt P08659); test: inhibition of purified Photinus pyralis luciferase – biochemical, luminescence, purified enzyme, 2006 set, primary screen (AID 1141); conditions: purified firefly luciferase, SteadyGlo luminescence, 30 min; higher = more signal, called active from +8 up or from −8 down;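 also: cell-free assay with purified firefly luciferase at 100 ng per well in PBS; test concentration not given here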
Chain of Luciferin 4-monooxygenase (Photinus pyralis) (P08659 whole entry, looked up): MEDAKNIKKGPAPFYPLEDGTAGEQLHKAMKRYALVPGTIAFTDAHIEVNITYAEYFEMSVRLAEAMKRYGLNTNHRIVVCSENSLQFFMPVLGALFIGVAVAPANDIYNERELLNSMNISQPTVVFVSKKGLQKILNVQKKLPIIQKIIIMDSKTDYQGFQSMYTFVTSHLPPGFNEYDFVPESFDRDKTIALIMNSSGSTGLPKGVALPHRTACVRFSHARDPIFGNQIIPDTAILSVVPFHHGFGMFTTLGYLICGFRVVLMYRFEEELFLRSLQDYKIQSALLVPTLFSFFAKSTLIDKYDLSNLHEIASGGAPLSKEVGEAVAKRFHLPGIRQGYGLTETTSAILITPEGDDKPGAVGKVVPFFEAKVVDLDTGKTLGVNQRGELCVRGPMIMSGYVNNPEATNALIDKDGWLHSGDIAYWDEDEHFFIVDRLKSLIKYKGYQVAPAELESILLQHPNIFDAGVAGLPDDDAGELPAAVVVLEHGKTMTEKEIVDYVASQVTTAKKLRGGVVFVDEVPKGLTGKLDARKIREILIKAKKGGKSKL

Chain of Fibroblast growth factor 2 (Homo sapiens) (P09038 whole entry, looked up): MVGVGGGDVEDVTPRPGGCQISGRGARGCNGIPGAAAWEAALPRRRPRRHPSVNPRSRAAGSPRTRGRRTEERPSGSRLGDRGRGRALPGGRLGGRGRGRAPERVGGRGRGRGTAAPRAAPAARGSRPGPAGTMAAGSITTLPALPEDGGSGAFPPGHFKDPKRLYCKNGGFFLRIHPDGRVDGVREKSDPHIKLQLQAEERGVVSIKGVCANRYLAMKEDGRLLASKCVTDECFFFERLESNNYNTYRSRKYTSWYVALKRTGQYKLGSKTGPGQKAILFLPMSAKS
Chain of Follistatin (Homo sapiens) (P19883 whole entry, looked up): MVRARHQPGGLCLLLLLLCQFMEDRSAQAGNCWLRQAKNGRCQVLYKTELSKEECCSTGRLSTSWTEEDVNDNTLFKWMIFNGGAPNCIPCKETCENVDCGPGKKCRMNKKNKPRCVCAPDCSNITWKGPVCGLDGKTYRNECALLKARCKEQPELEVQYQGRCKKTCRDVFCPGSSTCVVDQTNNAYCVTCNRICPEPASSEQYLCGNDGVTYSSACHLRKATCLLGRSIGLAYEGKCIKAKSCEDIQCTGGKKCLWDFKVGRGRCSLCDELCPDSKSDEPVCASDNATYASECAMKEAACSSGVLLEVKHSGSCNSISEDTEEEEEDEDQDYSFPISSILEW
Chain of Albumin (Bos taurus) (P02769 whole entry, looked up): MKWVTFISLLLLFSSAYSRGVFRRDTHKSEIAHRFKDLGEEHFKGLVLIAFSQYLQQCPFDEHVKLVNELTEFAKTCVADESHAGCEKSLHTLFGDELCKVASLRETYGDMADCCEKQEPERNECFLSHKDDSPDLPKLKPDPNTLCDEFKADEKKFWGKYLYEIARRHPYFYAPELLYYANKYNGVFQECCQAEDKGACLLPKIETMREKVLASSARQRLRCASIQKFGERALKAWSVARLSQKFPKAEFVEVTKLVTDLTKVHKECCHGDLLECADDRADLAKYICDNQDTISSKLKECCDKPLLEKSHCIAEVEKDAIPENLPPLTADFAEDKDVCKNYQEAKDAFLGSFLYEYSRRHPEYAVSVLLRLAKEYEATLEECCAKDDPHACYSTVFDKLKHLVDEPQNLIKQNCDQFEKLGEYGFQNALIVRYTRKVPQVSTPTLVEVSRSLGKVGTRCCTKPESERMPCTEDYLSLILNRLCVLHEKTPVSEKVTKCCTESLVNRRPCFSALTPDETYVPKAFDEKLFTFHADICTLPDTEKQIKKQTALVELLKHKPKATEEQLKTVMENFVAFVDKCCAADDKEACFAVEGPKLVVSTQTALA
Chain of Focal adhesion kinase 1 (Homo sapiens) (Q05397 whole entry, looked up): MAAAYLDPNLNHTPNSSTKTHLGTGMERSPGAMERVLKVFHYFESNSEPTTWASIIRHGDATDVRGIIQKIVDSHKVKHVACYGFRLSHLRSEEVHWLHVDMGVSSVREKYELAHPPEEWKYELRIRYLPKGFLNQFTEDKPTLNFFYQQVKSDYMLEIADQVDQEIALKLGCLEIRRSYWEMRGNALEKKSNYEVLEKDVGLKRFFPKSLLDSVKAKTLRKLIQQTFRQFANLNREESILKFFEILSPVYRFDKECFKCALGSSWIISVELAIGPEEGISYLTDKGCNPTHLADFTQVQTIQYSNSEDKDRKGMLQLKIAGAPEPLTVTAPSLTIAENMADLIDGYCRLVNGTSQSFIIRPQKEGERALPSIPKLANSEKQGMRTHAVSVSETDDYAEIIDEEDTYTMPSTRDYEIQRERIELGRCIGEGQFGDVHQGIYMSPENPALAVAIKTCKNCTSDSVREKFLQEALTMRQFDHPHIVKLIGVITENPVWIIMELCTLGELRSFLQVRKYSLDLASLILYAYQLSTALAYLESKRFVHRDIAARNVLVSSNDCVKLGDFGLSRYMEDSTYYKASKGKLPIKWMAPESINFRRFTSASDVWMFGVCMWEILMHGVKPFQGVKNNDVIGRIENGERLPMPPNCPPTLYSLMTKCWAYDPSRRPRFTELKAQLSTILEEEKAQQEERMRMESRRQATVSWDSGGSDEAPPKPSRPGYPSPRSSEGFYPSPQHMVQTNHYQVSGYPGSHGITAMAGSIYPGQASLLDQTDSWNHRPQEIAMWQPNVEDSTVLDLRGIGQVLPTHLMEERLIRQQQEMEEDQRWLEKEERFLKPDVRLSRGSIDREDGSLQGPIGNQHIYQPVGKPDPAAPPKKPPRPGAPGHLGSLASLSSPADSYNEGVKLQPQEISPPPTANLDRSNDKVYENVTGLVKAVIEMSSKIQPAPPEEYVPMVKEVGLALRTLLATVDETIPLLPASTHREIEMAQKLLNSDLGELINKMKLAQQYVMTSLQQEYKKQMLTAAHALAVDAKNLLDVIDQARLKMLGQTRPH
Chain of Concanavalin-A (Canavalia ensiformis) (P02866 whole entry, looked up): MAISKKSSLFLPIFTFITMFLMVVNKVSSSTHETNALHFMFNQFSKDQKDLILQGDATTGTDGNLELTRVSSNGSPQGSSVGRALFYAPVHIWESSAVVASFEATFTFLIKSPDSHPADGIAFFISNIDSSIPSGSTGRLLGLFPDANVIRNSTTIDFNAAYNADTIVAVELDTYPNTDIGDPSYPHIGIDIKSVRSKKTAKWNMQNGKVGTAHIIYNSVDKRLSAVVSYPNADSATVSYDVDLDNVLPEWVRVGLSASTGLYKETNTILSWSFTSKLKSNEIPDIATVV

Compound	composite z-score (Albumin (Bos taurus))	composite Z-score [1]	composite z-score [2]	composite z-score [3]	composite z-score [4]	composite z-score [5]	composite z-score [6]	composite z-score (Sam68 (KHDRBS1))	composite z-score [7]	composite z-score [8]	composite z-score [9]	composite z-score [10]	composite z-score [11]	composite z-score [12]	composite z-score [13]	composite z-score [14]	z-score [15]	composite z-score (Lefty1)	composite z-score [16]	z-score [17]
COc1ccc(C(=O)Nc2cccc(CN3C(=O)[C@]4(O[C@H](CCO)[C@@H]([Si](C)(C)c5ccc(OC)cc5)[C@@H]4C)c4ccccc43)c2)cc1	0.0296	-0.494 (inactive)	0.0297	-0.112	0.41	0.787	0.593	1.21	0.379	1.13	0.869	1.17	0.354	0.579	1.24	0.699	-1.52	1.35	0.32	0.681 (inactive)
C=CCC(OC(C)=O)[C@@H]1[C@@H](N(Cc2ccc(-c3cccc(C(F)(F)F)c3)o2)C(=O)c2ccc(-c3ccccc3)cc2)c2cc(OCCCO)ccc2N1C(=O)c1ccc(-c2ccccc2)cc1 (stereo not given in full)	0.0046	0.111 (inactive)	-0.0957	-0.126	-0.0098	0.0291	-0.128	-0.197	-0.0179	-0.639	-0.674	-0.714	-0.045	-0.557	0.47	-0.0003	0.872	0.164	-0.0266	-0.277 (inactive)
CC(C)N1C(=O)[C@@]2(Cc3ccccc31)c1ccccc1C(=O)N(C1CCCCC1)[C@H]2c1ccc(CO)cc1	-0.352	-0.0662 (inactive)	0.0196	-0.174	0.156	1.59	0.779	0.819	0.78	0.842	-0.192	0.37	-0.0723	0.193	1.33	0.254	-0.958	0.958	-0.01	1.11 (inactive)
COCCOC(=O)N1C(=O)[C@@]2(c3cc(C#CCCO)ccc31)[C@H](C(=O)N1CCN(c3ncccn3)CC1)[C@H]1C(=O)O[C@H](c3ccccc3)[C@H](c3ccccc3)N1[C@@H]2c1ccccc1OCCO	0.922	-0.07 (inactive)	0.195	-0.134	0.582	1.76	0.186	1.31	0.207	1.14	0.475	1.23	0.868	0.972	1.35	0.821	-0.778	0.828	1.04	1.23 (inactive)
COC(=O)[C@@]1(Cc2ccccc2)[C@H]2c3cc(C(=O)N(C)C)n(CCSCCO)c3C[C@H]2CN1C(=O)c1ccccc1	0.569	0.376 (inactive)	0.0893	0.0577	0.801	2.26	-0.154	0.555	-0.25	0.523	1.25	1.2	0.342	0.632	-0.347	-0.299	0.599	-0.84	0.879	1.14 (inactive)
COCCOC(=O)N1C(=O)[C@@]2(c3ccccc31)[C@H](c1ccccc1OCCO)N1[C@H](c3ccccc3)[C@H](c3ccccc3)OC(=O)[C@H]1[C@@H]2C(=O)Nc1nc2ccccc2s1	0.665	0.746 (inactive)	0.133	-0.089	0.481	1.52	1.69	1.31	0.651	1.18	1.04	1.19	0.445	0.994	1.35	1.03	-1.91	1.34	1.18	-2.37 (inactive)
CCOC(=O)[C@H]1C/C=C/C[C@H](C(=O)OCC)C(=O)O[C@H]2[C@@H](OC)O[C@H](CO)[C@@H](OC(=O)Nc3cccc(F)c3)[C@@H]2OC1=O	0.407	0.46 (inactive)	1.06	0.0593	0.66	1.86	0.903	1.19	0.306	0.189	1.82	0.712	0.154	0.966	0.247	0.0815	-2.01	1.11	0.452	-1.14 (inactive)
COC(=O)[C@@]1(Cc2ccc(F)cc2)[C@H]2c3cc(C(=O)N(C)C)n(CC4CC4)c3C[C@H]2CN1C(=O)c1ccccc1	1.02	-0.0191 (inactive)	1.65	0.904	0.773	3.27	0.698	1.35	-0.542	1.1	1.54	1.21	-0.0938	0.94	0.581	-0.272	0.524	-0.12	1.08	0.184 (inactive)
[N-]=[N+]=Nc1ccccc1[C@H]1OC(c2ccc(OCCCO)cc2)=N[C@@]1(Cc1ccccc1)C(=O)O	0.59	-0.001 (inactive)	0.196	-0.146	0.344	1.64	0.0378	1.31	-0.392	0.619	0.864	1.25	0.345	1.04	1.17	0.284	0.384	0.708	0.611	-9.33 (active)
COc1cc2c(cc1OC)CN(C(=O)[C@@H]1[C@H]3C(=O)O[C@H](c4ccccc4)[C@H](c4ccccc4)N3[C@H](c3ccc(O)cc3)[C@@]13C(=O)Nc1ccc(C#CC4(O)CCCCCC4)cc13)CC2	-0.0111	0.841 (inactive)	-0.191	0.0834	0.551	2.01	0.548	1.29	1.03	1.16	2.4	1.25	0.592	0.924	1.14	1.35	-0.373	0.999	0.137	-0.798 (inactive)
CCCCCCC#C[Si](O[C@H](c1ccccc1)c1cn([C@H](CO)Cc2ccccc2)nn1)(C(C)C)C(C)C	-0.188	-0.377 (inactive)	-0.158	-0.14	0.855	1	0.256	0.729	-0.346	-0.0362	0.355	-0.116	-0.074	-1.29	-0.193	-0.489	-0.319	0.65	0.207	0.751 (inactive)
